# Results from PubChem BioAssay (Tox21).
# Inconclusive results are not listed. A call without a number means that no potency is given here. Calls of active or inactive are those of the source. Calls follow the shape of the dose curve; as a rule, active = well fitted cell-killing curve with a large enough effect in the repeat runs; inconclusive = weak or mixed curves, or effect the other way; inactive = no such curve, though single readings can be large or run the other way.
# Experiment: qHTS assay for small molecule activators of the heat shock response signaling pathway - cell viability counter screen (AID 743209); also: nearly all actives have a fitted effect of over 50% in size
# Details: HSE-bla HeLa viability, CellTiter-Glo luminescence, 5 h; series mostly up to 62.6 µM
# From the text: U.S. Tox21 Program National Center for Advancing Translational Sciences [NCATS] NIH Chemical Genomics Center [NCGC] U.S. Environmental Protection Agency [EPA] National Institutes of Environmental Health Sciences [NIEHS] National Toxicology Program [NTP] U.S. Food and Drug Administration [FDA] Tox21 Assay Overview: Various chemicals, environmental and physiological stress conditions may lead to the activation of heat shock response/ unfolded protein response (HSR/UPR). There are three heat shock transcription factors (HSFs) (HSF-1, -2, and -4) mediating transcriptional regulation of the human HSR. To identify the compounds that activate HSR signaling, HSE-bla HeLa cell line (Invitrogen, Carlsbad, CA, USA) containing a beta-lactamase reporter gene under the control of the heat shock response elements was used to screen Tox21 10K compound library. The cytotoxicity of the Tox21 compound library against the HSE-bla HeLa cell line was tested in parallel by measuring the cell viability using CellTiter-Glo assay (Promega, Madison, WI) in the same wells.
# Tox21 Assay Protocol Summary: The CellSensor HSE-bla HeLa cells (Invitrogen, Carlsbad, CA, USA) were dispensed at 1500 cells/6uL/well into 1536-well black wall/clear bottom plates using a Multidrop combi (Thermo Fisher Scientific, Waltham, MA) dispenser. After the assay plates were incubated at 37 C and 5% CO2 overnight, 23 nL of compounds dissolved in DMSO, positive controls or DMSO only was transferred to the assay plate by a Pintool station (Kalypsys, San Diego, CA). The plates were incubated at 37 C for 5 h. After 1 uL of LiveBLAzerTM B/G FRET substrate was added using a Flying Reagent Dispenser (FRD, Beckman Coulter, Indianapolis, IN, USA), the plates were incubated at room temperature for 2.5 h, and fluorescence intensity was measured by an Envision plate reader (PerkinElmer, Shelton, CT). For cell viability readout that measures cytotoxicity, 3 ul/well of CellTiter-Glo reagent was added into the assay plates using a FRD. After 30 min incubation at room temperature, the luminescence intensity in the plates was measured using a ViewLux (PerkinElmer) plate reader.
row,Structure (SMILES),Potency
1,CCOC(=S)SSC(=S)OCC,inactive
2,CC1(C)CCC(C)(C)c2cc(NC(=O)c3ccc(C(=O)O)cc3)ccc21,inactive
3,CCCCCCCC/C=C\CCCCCCCC(N)=O,inactive
4,C[C@@H](C1=C(CCN(C)C)Cc2ccccc21)c1ccccn1,inactive
5,c1ccc(CNCc2ccccc2)cc1,inactive
6,CN1CCN(C2=Nc3ccccc3Sc3ccc(Cl)cc32)CC1,inactive
7,O=C(O)Cc1sc(-c2ccccc2)nc1-c1ccc(Cl)cc1,inactive
8,CC(=O)[C@@]1(O)CC[C@H]2[C@@H]3C[C@H](C)C4=CC(=O)CC[C@]4(C)[C@H]3CC[C@@]21C,inactive
9,Nc1nc(CC(=O)O)cs1,inactive
10,CCCCCCOC(=O)CCC,inactive
11,Cc1ccc(C)o1,inactive
12,O=C(O)Cn1c(C(=O)Nc2nc(-c3ccccc3Cl)cs2)cc2ccccc21,inactive
13,COc1ccc(OC)c(OC)c1,inactive
14,O=C1[C@H](CC[C@H](O)c2ccc(F)cc2)[C@@H](c2ccc(O)cc2)N1c1ccc(F)cc1,inactive
15,Cc1occc1S,inactive
16,NCc1ccccc1,inactive
17,SC1CCCC1,inactive
18,CCCCOC(=O)c1ccccc1C(=O)OCC(CC)CCCC (stereo not given),inactive
19,Cl/C(=C\n1cncn1)c1ccc(Cl)cc1Cl,inactive
20,CN(C)CC/C=C1\c2ccccc2COc2ccccc21,inactive

row,Structure (SMILES),Potency
1,CC(=O)O[C@@H]1C(=O)O[C@@H]2[C@H]1OC(=O)[C@@H]2OC(C)=O,inactive
2,CC(=O)OC/C=C/c1ccccc1,inactive
3,Cn1c(N)nc2nc[nH]c2c1=O,inactive
4,CC1=CC(=O)/C(=C(/C)O)C(=O)O1,inactive
5,c1ccc(-c2nc[nH]c2-c2ccccc2)cc1,inactive
6,CC(=O)/C(C)=C/C1C(C)=CCCC1(C)C (stereo not given),inactive
7,CC(=O)c1ccc2c(c1)[C@H](NC(=O)c1ccc(F)cc1)[C@@H](O)C(C)(C)O2,inactive
8,Cc1cccc(OCCOc2cccc(C)c2)c1,inactive
9,FC(F)(F)C(F)(F)C(F)(F)C(F)(F)C(F)(F)C(F)(F)CCI,inactive
10,COc1ccccc1OC(=O)Oc1ccccc1OC,inactive
11,CC[C@H](C)[C@@H](C(=O)O)n1sc2ccccc2c1=O,inactive
12,O=C(/C=C/c1ccc(O)c(O)c1)O[C@@H]1C[C@](O)(C(=O)O)C[C@@H](O)[C@H]1O,inactive
13,CCC(=O)OC(C)(C)C1CC=C(C)CC1 (stereo not given),inactive
14,CCOC(=O)C1=C(C)NC(C)=C(C(=O)OC)C1c1cccc([N+](=O)[O-])c1 (stereo not given),inactive
15,Cc1cccc(Oc2ccccc2)c1,inactive
16,CCCCCCCCCCCCCCCCCBr,inactive
17,CCOC(=O)CC(C)C,inactive
18,N[C@H]1C(O)O[C@H](CO)[C@H](O)[C@@H]1O (stereo not given in full),inactive
19,Cn1sccc1=O,inactive
20,COc1ccc([C@@H]2Sc3ccccc3N(CCN(C)C)C(=O)[C@@H]2OC(C)=O)cc1,inactive
